“And” between values parts separate entries of the source, which are not always exact repeats. Identical values can stand only once. About 610 (9.5%) of roughly 6,400 compounds were called active. No stated cut-off is given here; in the data, active means activity change below about -70%; inconclusive means no clear call, values can overlap the other calls; inactive means above that. The list comes from a sample in which actives are over-represented; it also holds similar structures and randomly drawn compounds. The source holds several records for some structures; these can differ, active in one and inactive in another. Where a SMILES comes first, the peptide text is derived from it.

The assay can be described thus: Toxoplasma gondii ME49Luc growth in HeLa cells, luciferase, no IFN-y, primary screen (AID 1259421). The note with it: T. gondii ME49Luc in HeLa, 72 h, stronger effect = lower value, concentration not given here.
For the compound `NC(N)=NC(=O)c1cnccn1`, the activity change, negative = inhibition is 11.4% (inactive).
Regarding `NC(Cc1ccc(O)cc1)C(=O)O` (centres undefined), the activity change, negative = inhibition was 3.44% (inactive).
For `CO[C@@]12[C@H](COC(N)=O)C3=C(C(=O)C(C)=C(N)C3=O)N1C[C@@H]1N[C@@H]12`, the activity change, negative = inhibition is -10.9% (inactive).
Under `COC(=O)Nc1nc2ccc(C(=O)c3ccccc3)cc2[nH]1` stands -65.6% (inactive) and -76% (active); under `O=S(=O)(O)C(F)(F)F.O=S(=O)(O)C(F)(F)F.O=S(=O)(O)C(F)(F)F.[Bi]`, 11% (inactive); under `Nc1nc(=O)n([C@H]2C[C@@H](O)[C@@H](CO)O2)cc1Cl`, 7.28% (inactive).
On to `C[C@]12CCC(=O)C=C1[C@@H]1C[C@@H]1[C@H]1[C@@H]3[C@@H]4C[C@@H]4[C@@]4(CCC(=O)O4)[C@@]3(C)CC[C@@H]12`, for which the activity change, negative = inhibition is -75.7% (active) and -36.5% (inactive).
For the compound `COC(=O)[C@H](Cc1ccc([N+](=O)[O-])cc1)NC(=O)c1cccc2ccccc12`, the activity change, negative = inhibition was 3.56% (inactive).
As for `CC(=O)OCC(=O)[C@@]1(O)CCC2C3CCC4=CC(=O)CC[C@]4(C)C3=CC[C@@]21C` (some centres undefined), the activity change, negative = inhibition was -0.754% (inactive).
Take `NC1=N[C@H]2[C@H](CS[C@H]2CCCCC(=O)O)N1`: the activity change, negative = inhibition was 20.2% (inactive).
Take `CN1CCN(c2cccc(Nc3nc4c(-c5ccc(S(C)(=O)=O)cc5)cccn4n3)c2)CC1`: the activity change, negative = inhibition was -0.0052% (inactive).
Consider `O=C(O)COCCN1CCN(C(c2ccccc2)c2ccc(Cl)cc2)CC1` (centres undefined), for which the activity change, negative = inhibition was 2.12% (inactive) and -3.65% (inactive).
As to `Nc1nc(=O)n([C@@H]2O[C@H](CO)[C@@H](O)[C@@H]2F)cc1I`, the activity change, negative = inhibition is 9.84% (inactive).
For the compound `Cc1ccc(C(=O)Nc2ccc(CN3CCN(C)CC3)c(C(F)(F)F)c2)cc1C#Cc1cnc2cccnn12`, the activity change, negative = inhibition was -83% (active).
In the case of `C#C[C@]1(O)CCC2C3CCc4cc(O)ccc4C3CC[C@@]21C` (some centres undefined), the activity change, negative = inhibition is -81.3% (active).
Under `C[C@@H]1CCCN1CCc1cc2cc(-c3ccc(C#N)cc3)ccc2o1` stands 3.6% (inactive); under `CN1C(CC(=O)c2ccccc2)CCCC1CC(O)c1ccccc1` (centres undefined), 6.13% (inactive) and 6.36% (inactive); under `CCC(C)n1ncn(-c2ccc(N3CCN(c4ccc(OC[C@H]5CO[C@](Cn6cncn6)(c6ccc(Cl)cc6Cl)O5)cc4)CC3)cc2)c1=O` (some centres undefined), -63.1% (inactive) and -38.1% (inactive).
For `CC(C)=CCc1c(O)cc2oc(C)cc(=O)c2c1O`, the activity change, negative = inhibition is 1.96% (inactive).
Consider `COc1cc(Nc2c(C#N)cnc3cc(OCCCN4CCN(C)CC4)c(OC)cc23)c(Cl)cc1Cl`, for which the activity change, negative = inhibition was -79.2% (active) and -77.5% (active).
Consider `CCCC(=O)Nc1cccc(NC(=O)c2ccccc2Br)c1`, for which the activity change, negative = inhibition was 17.4% (inactive).
Turning to `CCNC(=O)CCC(N)C(=O)O` (centres undefined), the activity change, negative = inhibition was 15.2% (inactive).
Under `c1ccc(-c2nc3ccccc3[nH]2)cc1` stands 279% (inactive).
With `COc1ccc2cc1Oc1ccc(cc1)C[C@H]1c3c(cc4c(c3Oc3cc5c(cc3OC)CCN(C)[C@@H]5C2)OCO4)CCN1C`, the activity change, negative = inhibition is 12.1% (inactive) and -4.88% (inactive).
Turning to `CCS(=O)(=O)N(C)C1c2cc(C#N)ccc2OC(C)(C)C1O` (centres undefined), the activity change, negative = inhibition was -6.08% (inactive).
Turning to `COC(=O)[C@H](NC(=O)c1cc(-c2ccccc2)nc2ccccc12)c1ccccc1`, the activity change, negative = inhibition is 9.5% (inactive) and 19.2% (inactive).
Take `C[C@@H](Oc1cc(-c2cnn(C3CCNCC3)c2)cnc1N)c1c(Cl)ccc(F)c1Cl`: the activity change, negative = inhibition is -43.1% (inactive) and -79.1% (active).
As for `CC(C)c1ccc2c(c1)CCC1C(C)(C(N)=O)CCCC21C` (centres undefined), the figure is 39.8% (inactive).
In the case of `CN(C)C(=O)C(=O)c1cn(C)c2cc(Cl)c(C(=O)N3CCC(Cc4ccc(F)cc4)CC3)cc12`, the activity change, negative = inhibition was -34.4% (inactive).
As to `COc1ccc(C(=O)Nc2c(Cl)cncc2Cl)cc1OC1CCCC1`, the activity change, negative = inhibition was 3.75% (inactive).
Under `C[C@H](N)C(=O)N[C@@H](CCC(N)=O)C(=O)O` (H-Ala-Gln-OH) stands 3.92% (inactive); under `CCCCCCCCCCC(CO)CCCCCCCC` (centres undefined), 7.89% (inactive).
For `CC(=O)O[C@H]1C[C@@H](O)C(C)(C)C2C[C@@H](OC(C)=O)[C@]3(C)C(CC[C@@]4(C)[C@H](c5ccoc5)OC(=O)C5OC543)[C@]21C` (some centres undefined), the activity change, negative = inhibition was -2.36% (inactive).
On to `CCC1=C[C@@H]2CN(C1)Cc1c([nH]c3ccccc13)[C@@](C(=O)OC)(c1cc3c(cc1OC)N(C)[C@H]1[C@@](O)(C(=O)OC)[C@H](OC(C)=O)[C@]4(CC)C=CCN5CC[C@]31[C@@H]54)C2`, for which the activity change, negative = inhibition was -61.1% (inactive).
For `O=C1NC(=O)C(c2cnc3ccccn23)=C1c1cn2c3c(cc(F)cc13)CN(C(=O)N1CCCCC1)CC2`, the activity change, negative = inhibition was -84.1% (active).
Regarding `CCOC(=O)C(C)Oc1cccc2c(=O)n(CC(=O)Nc3ccc4c(c3)OCCO4)ccc12` (centres undefined), the activity change, negative = inhibition was 14.7% (inactive).
For `O=C1CN2Cc3c(ccc(Cl)c3Cl)N=C2N1`, the activity change, negative = inhibition is -78.8% (active) and -0.538% (inactive).
`Cc1c[nH]c(=O)n(CCCN2CCN(c3ccccc3OCC(F)(F)F)CC2)c1=O`: the activity change, negative = inhibition is 2.85% (inactive) and 2.68% (inactive).
Under `COC1CC2CCC(C)C(O)(O2)C(=O)C(=O)N2CCCCC2C(=O)OC(C(C)CC2CCC(O)C(OC)C2)CC(=O)C(C)/C=C(\C)C(O)C(OC)C(=O)C(C)CC(C)/C=C/C=C/C=C/1C` (centres undefined) stands 5.34% (inactive) and -8.87% (inactive); under `c1ccc(Cn2c(N3CCNCC3)nc3ccccc32)cc1`, 6.11% (inactive).
As for `C=C(C)[C@@H]1CC[C@]2(C(=O)O)CC[C@]3(C)[C@H](CC[C@@H]4[C@@]5(C)CC[C@H](OC(=O)CC(C)(C)C(=O)O)C(C)(C)[C@@H]5CC[C@]43C)[C@@H]12`, the figure is -18.2% (inactive); as for `O=C(CS(=O)Cc1ccco1)NC/C=C\COc1cc(CN2CCCCC2)ccn1` (centres undefined), 8.76% (inactive); as for `c1ccc(Oc2cccnc2)cc1`, 5.26% (inactive).
As to `CC1(COc2ccc3c(c2)ncn3-c2ccc3cccc(N4CCC(N)CC4)c3n2)COC1`, the activity change, negative = inhibition is -73.4% (active).
For the compound `N[C@@H](C(=O)O)C1=CCC=CC1`, the activity change, negative = inhibition is -2.48% (inactive).
As for `CN=C(NC)NCc1ccc(OC)cc1`, the figure is 0.956% (inactive).
For the compound `CN1C(=O)C(F)=C[C@]2(C)[C@H]3CC[C@]4(C)[C@@H](C(=O)NCc5nc6ncccc6[nH]5)CC[C@H]4[C@@H]3CC[C@@H]12`, the activity change, negative = inhibition is -1.27% (inactive).
As for `O=C(O)CSc1nnc(Br)n1-c1ccc(C2CC2)c2ccccc12`, the figure is 0.38% (inactive); as for `O=C1NCc2c1c1c3ccccc3[nH]c1c1[nH]c3ccccc3c21`, 2.85% (inactive).
For the compound `N#C/C(=C(/N)Sc1ccc(N)cc1)c1ccccc1C(F)(F)F`, the activity change, negative = inhibition is 7.26% (inactive).
As for `C=CCN1CC(C(=O)N(CCCN(C)C)C(=O)NCC)CC2c3cccc4[nH]cc(c34)CC21` (centres undefined), the figure is 5.12% (inactive); as for `NC(=O)c1ccc(-c2nc(-c3ccc4c(c3)OCO4)c(-c3ccccn3)[nH]2)cc1`, -37% (inactive).
For `Cc1cc2nc3c(=O)[nH]c(=O)nc-3n(C)c2cc1C=O`, the activity change, negative = inhibition is 9.97% (inactive) and 10.7% (inactive).
As for `Fc1ccc2nc(CCC#Cc3ccccn3)cn2c1`, the figure is 1.01% (inactive); as for `Cc1cc(OCC(=O)O)cc(C)c1Cc1ccc(O)c(C(C)C)c1`, 1.47% (inactive).
In the case of `C[C@]12C=CC(=O)C=C1CCC1C2[C@@H](O)C[C@@]2(C)C1CC[C@]2(O)C(=O)COC(=O)CCC(=O)O` (some centres undefined), the activity change, negative = inhibition is -10.6% (inactive) and -6.45% (inactive).
With `CN1c2ccccc2C(=O)N2CCc3c([nH]c4ccccc34)C21` (centres undefined), the activity change, negative = inhibition is -71.6% (active).
`COc1cc(N2CCC(N3CCN(C)CC3)CC2)ccc1Nc1ncc(Cl)c(Nc2ccccc2S(=O)(=O)C(C)C)n1`: the activity change, negative = inhibition is -84.8% (active).
As for `COc1ccc(-c2noc(CC(=O)O)c2-c2ccc(OC)cc2)cc1`, the figure is 7.28% (inactive); as for `CCOC(=O)CSCCC1NC(C(=O)O)CS1` (centres undefined), 6.06% (inactive) and 14% (inactive); as for `C[C@H]1CC2C([C@@H](O)C[C@@]3(C)C2CC[C@]3(O)C(=O)COC(=O)CCC(=O)O)[C@@]2(C)C=CC(=O)C=C12` (some centres undefined), 5.48% (inactive) and 3.76% (inactive).
As for `O=C(c1ccc(CN2CCOCC2)cc1)N1CCN(C2CC2)CC1`, the activity change, negative = inhibition is 10.6% (inactive).
On to `Clc1cccc(Nc2nnc(-c3ccccc3)c3ccccc23)c1`, for which the activity change, negative = inhibition was -1.93% (inactive) and 0.598% (inactive).
Turning to `COC(=O)C[C@H]1C(C)(C)[C@@H](O)[C@@H]2CC3=C4CC(O)O[C@@H](c5ccoc5)[C@]4(C)CCC3[C@@]1(C)C2=O` (some centres undefined), the activity change, negative = inhibition is -4.18% (inactive).
`Oc1cc(O)c2c(c1)O[C@H](c1ccc(O)c(O)c1)[C@@H](O)C2`: the activity change, negative = inhibition is 6.21% (inactive) and -16.6% (inactive).
As for `O=[N+]([O-])c1cn2c(n1)OC[C@@H](OCc1ccc(OC(F)(F)F)cc1)C2`, the figure is -78.6% (active).
`C[C@]12CCC(=O)C=C1C=CC1C2CC[C@@]2(C)C1CC[C@@]21CCC(=O)O1` (some centres undefined): the activity change, negative = inhibition was 4.56% (inactive) and -4.95% (inactive).
On to `O=c1oc(-c2ccc(C(F)(F)F)cc2)nn1Cc1cc(Cl)ccc1O`, for which the activity change, negative = inhibition was 24.7% (inactive) and -12.8% (inactive).
Regarding `O=C(NCCCN1CCC2(CC1)OCc1ccccc12)[C@H]1CCCN1Cc1ccccc1`, the activity change, negative = inhibition is 18.8% (inactive).
As for `CCC[C@@H]1C[C@@H](C(=O)N[C@@H](C2O[C@H](SC)[C@H](O)[C@@H](O)[C@H]2O)[C@H](C)Cl)N(C)C1` (some centres undefined), the figure is -0.424% (inactive); as for `Cc1nnc(-c2ccc3occ(-c4ccc(S(C)=O)cc4)c3c2)o1` (centres undefined), 1.22% (inactive); as for `COc1ccc2c(c1)OCC(Cc1ccc(OC)c(OC)c1)C2=O` (centres undefined), -1.15% (inactive).
Regarding `COc1ccc(Nc2ccn(-c3ccccc3)n2)cc1`, the activity change, negative = inhibition was 404% (inactive).
As to `O=c1cc(-c2ccc(O)cc2)oc2cc(O[C@@H]3O[C@H](CO)[C@@H](O)[C@H](O)[C@H]3O[C@@H]3OC[C@](O)(CO)[C@H]3O)cc(O)c12`, the activity change, negative = inhibition was -2.43% (inactive).
